About 83,000 compounds went through this panel and 20% of them were active in at least one assay; those are over-represented in the sample as a whole.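 The endpoint reported here, percent growth, reads 100 for growth as untreated, 0 for no net growth and -100 for all cells dead.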 A number with no mark means an inactive call. The source made the active and inactive calls. The calls were made as follows: active = growth percent below 10; inactive = the rest.
What was measured:
Test in all cases: NCI-60 one-dose screen, 48 h (100 = growth as untreated, 0 = no growth, -100 = all killed)
Details in all cases: 10 µM unless noted
[1] = test system: SK-MEL-2 melanoma
[2] = test system: EKVX NSCLC
[3] = test system: SN12C renal
[4] = test system: TK-10 renal
[5] = test system: ACHN renal
[6] = test system: CAKI-1 renal
[7] = test system: A498 renal
[8] = test system: CCRF-CEM leukemia
[9] = test system: MOLT-4 leukemia
[10] = test system: UO-31 renal

CC[C@]12C=CCN3CC[C@@]4(c5ccc(OC)cc5N(C)[C@H]4[C@@](O)(C(=O)OC)[C@@H]1OC(=O)CCC[P+](c1ccccc1)(c1ccccc1)c1ccccc1)[C@@H]32
growth [1]: -65.3% (active)
growth [2]: 10.3%
growth [3]: 2.73% (active)
growth [4]: 22.3%
growth [5]: 89.9%
growth [6]: 52.2%
growth [7]: 13.7%
growth [8]: 11.1%
growth [9]: 5.41% (active)

Cc1ccc2c(-c3nnc(N)s3)cc(=O)oc2c1C
growth [1]: 110%
growth [2]: 97.3%
growth [3]: 99.8%
growth [4]: 102%
growth [5]: 103%
growth [6]: 94.1%
growth [7]: 85.1%
growth [8]: 39.2%
growth [9]: 102%

O=S(=O)(NCCNc1nccc(-c2c(-c3cccc(O)c3)nc3occn23)n1)c1ccc(Br)cc1
growth [1]: 29.1%
growth [2]: 62.1%
growth [3]: 35.6%
growth [4]: 69.8%
growth [5]: 29.8%
growth [6]: 20.2%
growth [7]: 39.7%
growth [8]: 14.6%

CN1CCN(C(=O)C(C)(C)c2ccc(C(=O)Nc3cn4cc(-c5ccncc5)ccc4n3)cc2)CC1
growth [1]: -26.7% (active)
growth [2]: 17.9%
growth [3]: 15.6%
growth [4]: 0.354% (active)
growth [5]: 2.6% (active)
growth [6]: -5.37% (active)
growth [7]: -63.2% (active)
growth [8]: 16%
growth [9]: 11.3%

O=c1c2c3c(sc2n2c(-c4cc(-c5ccccc5)no4)nnc2n1Cc1ccccc1)CCCC3
growth [1]: 119%
growth [2]: 80%
growth [3]: 90.8%
growth [10]: -41.9% (active)
growth [4]: 120%
growth [5]: 95.4%
growth [7]: 82.2%
growth [8]: 34.8%
growth [9]: 55%

CCOC(=O)C(=Cc1ccc(-c2ccccc2)cc1)C(=O)OCC
growth [1]: 51.8%
growth [2]: 95%
growth [3]: 67.3%
growth [4]: 66%
growth [5]: 34%
growth [6]: 85.6%
growth [7]: 108%
growth [8]: 1.19% (active)
growth [9]: -3.57% (active)

COc1ccc(C2=CC(c3cc(OC)c(OC)c(OC)c3)n3ncnc3N2)cc1 (stereo not drawn)
growth [1]: 24%
growth [2]: 66.7%
growth [3]: 38.4%
growth [4]: 62%
growth [5]: 32.4%
growth [6]: 21.7%
growth [7]: -5.66% (active)
growth [8]: 13.8%
growth [9]: 17.3%

CCSc1oc(C)nc1[P+](c1ccccc1)(c1ccccc1)c1ccccc1
growth [1]: 50%
growth [2]: 25.9%
growth [3]: 27.7%
growth [4]: 48.1%
growth [5]: 83.4%
growth [6]: 70.6%
growth [7]: 19.3%
growth [8]: 37.7%
growth [9]: 38.4%

CCOC(=O)CC1CSC(Nc2ccccc2)=N1 (stereo not drawn)
growth [1]: 97.4%
growth [2]: 104%
growth [3]: 103%
growth [4]: 86%
growth [5]: 105%
growth [6]: 103%
growth [7]: 83%
growth [8]: 98.3%
growth [9]: 101%

Cc1ccc(N2C(=O)CCC2=O)cc1
growth [1]: 84.8%
growth [2]: 95.1%
growth [3]: 95.3%
growth [4]: 89.9%
growth [5]: 103%
growth [6]: 96.9%
growth [7]: 82.3%
growth [8]: 108%
growth [9]: 101%

CCOc1c(OC)cc2c(c1O)C(=O)N[C@@H]1[C@@H](O)[C@@H](O)[C@H](O)C[C@@H]21
growth [1]: 106%
growth [2]: 98%
growth [3]: 104%
growth [4]: 93.9%
growth [5]: 103%
growth [6]: 91.3%
growth [7]: 99.5%
growth [8]: 103%
growth [9]: 92.4%

COc1cc(-c2nc3sccn3c2-c2ccnc(NCCNS(=O)(=O)c3ccc(Cl)cc3)n2)ccc1F
growth [1]: 12.6%
growth [2]: 48.8%
growth [3]: 37.4%
growth [4]: 55.1%
growth [5]: 20.4%
growth [6]: 19.6%
growth [7]: 52.8%
growth [8]: 6.78% (active)
growth [9]: -3.87% (active)

Cc1cccc(-c2nc(Nc3ccc4ncsc4c3)c3ccccc3n2)n1
growth [1]: 83.8%
growth [2]: 79.1%
growth [3]: 92%
growth [4]: 87.2%
growth [5]: 91.9%
growth [6]: 105%
growth [7]: 83.6%
growth [8]: 37.5%
growth [9]: 64.2%

CCOc1ccc(-n2nc(C(=O)NCc3ccccc3OC)nc2-c2cc(OC)c(OC)c(OC)c2)cc1
growth [1]: 41.5%
growth [2]: 41.3%
growth [3]: 39.7%
growth [4]: 46.5%
growth [5]: 19.6%
growth [6]: 25.9%
growth [7]: 30%
growth [8]: 39.7%
growth [9]: 0.381% (active)

CCN1C(=O)N(CC)C2C1NN=c1s/c(=C\c3ccc[nH]3)c(=O)n12 (stereo not drawn)
growth [1]: 23.4%
growth [2]: 47.4%
growth [3]: 39.2%
growth [4]: 61.6%
growth [5]: 42.3%
growth [6]: 27.5%
growth [7]: -4.45% (active)
growth [8]: 4.06% (active)
growth [9]: 20.4%

CC(=O)OC(c1ccccc1)C1CCOC1=O (stereo not drawn)
growth [1]: 96.5%
growth [2]: 78.8%
growth [3]: 102%
growth [4]: 92.4%
growth [5]: 96.5%
growth [6]: 75.2%
growth [7]: 98.7%
growth [8]: 109%
growth [9]: 82.8%

CSc1nc(C)c([N+](=O)[O-])c(N)n1
growth [1]: 109%
growth [2]: 102%
growth [3]: 99.1%
growth [4]: 89.4%
growth [5]: 112%
growth [6]: 98.4%
growth [7]: 101%
growth [8]: 62.5%
growth [9]: 93.4%

Cc1ccc2nc(/C(C#N)=C(/CCCO)NC(Cc3ccccc3)C(=O)OCc3ccccc3)[nH]c(=O)c2c1 (stereo not drawn)
growth [1]: 96.8%
growth [2]: 95.6%
growth [10]: 112%
growth [4]: 126%
growth [5]: 107%
growth [7]: 210%
growth [8]: 164%
growth [9]: 112%

O=C(Nc1ccc(Br)cc1)C1=NCCCCN1
growth [1]: 103%
growth [2]: 86.1%
growth [10]: 67.6%
growth [4]: 93.4%
growth [5]: 64.1%
growth [6]: 52.4%
growth [7]: 95.7%
growth [8]: 84.5%
growth [9]: 96.5%

O=C1/C=C/[C@@H](O)[C@@H]2C[C@@H](O)C[C@H]2/C=C/CCC[C@H](CCO)O1
growth [1]: -20.3% (active)
growth [2]: 9.95% (active)
growth [10]: 18.1%
growth [4]: -30.4% (active)
growth [5]: 5.87% (active)
growth [6]: 1.05% (active)
growth [7]: -33.3% (active)
growth [8]: 18.8%
growth [9]: 15.1%
